# An excerpt weighted towards active compounds, which were near 4.2% of everything screened.
# MITF act = activators of MITF-driven TRPM1 promoter reporter, primary screen, cell-based, SK-MEL-5, luciferase, single point | SK-MEL-5 TRPM1-promoter luciferase, 24 h; % of positive control, neutral wells = 0 | activation, % at 12.5 µM | actives 0.75% (n = 300,000);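 active = mean activation of at least 80% with every replicate also reaching 80%; inconclusive = mean reaches 80% but some replicate falls short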;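 also: 0% = neutral control wells and 100% = parthenolide positive control wells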
# Wnt bcat act = Wnt/beta-catenin pathway activators, primary screen, cell-based, plate reader, single point. Wnt/beta-catenin reporter cell assay, activator. activation, % at 9.35 µM. actives 1.2% (n = 300,000); in the data active = activation above about 30%, passing the limit was not always enough; inconclusive = no clear call, values can overlap the other calls;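 also: 0% = neutral control wells and 100% = positive control wells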
# esBAF inh = Bmi1 luciferase reporter increase in mESCs, primary screen, esBAF inhibitor project, mouse ES cells, Bmi1 luciferase knock-in, single point | 24 h; 100% = twice the neutral-well signal | reporter increase, % at 12.5 µM | actives 2% (n = 350,000) | AID 602393, 2012; in the data active = activation above about 40%; inconclusive = no clear call, values can overlap the other calls;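 also: 0% = median of the plate's neutral control wells and 100% = double that signal; a rise in the Bmi1 reporter signal indicates esBAF inhibition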
# GAA850 FXN act = FXN promoter activators, primary screen, cell-based, luciferase luminescence, HEK293 lucGAA850 | activation, % at 6 µM | HEK293 lucGAA850 FXN promoter luciferase reporter, 24 h; percent of 10 µM SAHA response | actives 0.56% (n = 360,000);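 active = activation above the average of all compounds screened plus 3 SD, cutoff fixed separately per campaign, cut at about 7.5% in these data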;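 also: 0% = DMSO wells and 100% = 10 µM SAHA wells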
# AHR activator = AHR activators, primary screen, cell-based, luminescence, luciferase reporter, human; AHR-responsive luciferase reporter cells; actives 2.5% (n = 320,000); activation, % at 5 µM; Aryl hydrocarbon receptor (Homo sapiens), P35869; AID 2796, 2010; in the data active = activation above about 47%;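 also: 0% = vehicle wells and 100% = reference agonist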
# Target sequence (P35869 whole entry, looked up): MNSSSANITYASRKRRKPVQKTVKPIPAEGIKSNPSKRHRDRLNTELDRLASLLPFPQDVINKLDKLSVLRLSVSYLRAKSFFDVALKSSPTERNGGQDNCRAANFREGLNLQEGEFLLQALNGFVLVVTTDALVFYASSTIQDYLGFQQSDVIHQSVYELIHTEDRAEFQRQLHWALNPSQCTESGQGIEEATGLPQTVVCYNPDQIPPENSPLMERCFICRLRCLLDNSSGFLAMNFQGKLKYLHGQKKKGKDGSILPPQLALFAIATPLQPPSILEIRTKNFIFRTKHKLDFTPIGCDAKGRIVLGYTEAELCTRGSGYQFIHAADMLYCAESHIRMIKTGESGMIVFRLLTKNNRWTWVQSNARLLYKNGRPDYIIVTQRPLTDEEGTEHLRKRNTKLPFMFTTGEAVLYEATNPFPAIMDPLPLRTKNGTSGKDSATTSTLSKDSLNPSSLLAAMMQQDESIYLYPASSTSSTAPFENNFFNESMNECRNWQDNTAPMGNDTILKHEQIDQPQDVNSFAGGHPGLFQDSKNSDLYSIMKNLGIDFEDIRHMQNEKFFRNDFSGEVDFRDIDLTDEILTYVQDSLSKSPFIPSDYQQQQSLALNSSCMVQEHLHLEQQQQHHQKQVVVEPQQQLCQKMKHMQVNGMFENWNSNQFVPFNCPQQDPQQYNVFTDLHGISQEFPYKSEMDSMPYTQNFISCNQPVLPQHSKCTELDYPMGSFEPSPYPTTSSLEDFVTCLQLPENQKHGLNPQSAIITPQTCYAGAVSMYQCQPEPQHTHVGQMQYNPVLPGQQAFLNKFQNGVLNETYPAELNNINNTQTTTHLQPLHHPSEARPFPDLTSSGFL
# Active calls of the source: *; u = inconclusive; x = not tested or not shown.
SMILES,MITF act,Wnt bcat act,esBAF inh,GAA850 FXN act,AHR activator
Cc1ccccc1S(=O)(=O)N1CC[C@@H]2[C@H]1c1cc(-c3ccc(C#N)cc3)ccc1N(C)[C@H]2CO,x,x,7,x,x
CCOc1ccc(NC(=O)NC2CCCCCCC2)cc1,77,0,59*,4,x
c1cc(Nc2ncnc3sc4c(c23)CCC4)ccn1,4,-3,-16,0,0
CCOC(=O)CC(=O)CSc1nc2ccc(C)cc2cc1C#N,74,22,34,6,9
Cn1ncc(Br)c1C(=O)Nc1cccc(C(F)(F)F)c1,-2,0,0,3,71*
Cc1sc(NC(=O)C2CCCCC2C(=O)O)c(C(N)=O)c1-c1ccccc1 (stereo unspecified),51,x,u,1,44
COc1ccc(N/C=C\C(=O)c2ccc3c(c2)OCO3)cc1,53,75*,x,6,0
C[C@@H]1CN([C@H](C)CO)C(=O)c2cc(NC(=O)Cc3ccccc3)ccc2O[C@H]1CN(C)Cc1ccc(Cl)c(Cl)c1,x,x,-1,x,x
COc1ccccc1OCC(=O)N/N=C1\CCc2ccccc21,50,x,46*,1,28
COC(=O)CN1C(=O)S/C(=C/c2cc(C)n(C)c2C)C1=O,70,u,57*,8.8*,-4
Cc1ccc(S(=O)(=O)Nc2ccc3c(c2)C(=O)N([C@@H](C)CO)C[C@@H](C)[C@H](CN(C)S(=O)(=O)c2cn(C)cn2)O3)cc1,x,x,-4,x,x
COc1ccc(CCNC(=O)c2ccc(SC)cc2OC)cc1,5,3,x,1,-3
COc1ccc(C(=O)Nc2cc(OC)nc(OC)n2)cc1,92*,x,24,3,9
Cc1ccc(OCC(=O)Nc2ccc(C)c(F)c2)c([N+](=O)[O-])n1,114*,-3,56*,4,x
N#C/C(=C\c1c(Cl)cccc1Cl)c1nc2ccccc2[nH]1,-6,1,10,5,69*
O=C(COc1ccccc1Cl)NCCc1ccc2c(c1)OCCO2,29,-2,x,3,3
O=C(C[C@@H]1CC[C@H]2[C@@H](COC[C@@H](O)CN2Cc2ccc(Oc3ccccc3)cc2)O1)N1CCc2ccccc2C1,x,x,-13,x,x
Cc1ccc(OCC(=O)N/N=C/c2cn[nH]c2-c2ccc(Cl)c(Cl)c2)cc1,2,x,0,1,47
CCN1c2ccccc2-c2nc3ccccc3n2C1c1cccnc1 (stereo unspecified),-1,x,-2,0,11
Cc1ccc(NC(=O)/C=C2\NC(=O)CS2)cc1,67,11,37,1,61*
O=C(/C=C/c1ccco1)Nc1ccc2c(c1)OCO2,92*,33*,x,5,72*
O=C(Nc1cccc(-c2cn3cccnc3n2)c1)c1ccco1,-13,-2,2,-1,33
Cc1ccnc(NC(=O)c2cc3ccccc3o2)c1,-40,21,x,-7,8
CN(C)/C=C/C(=O)/C=C/c1ccc(Cl)cc1Cl,92*,u,x,4,-1
CC1CC1c1ccc(/C=C(\C#N)C(=O)Nc2ccccc2Cl)o1 (stereo unspecified),27,0,x,5,50*
SMILES,MITF act,Wnt bcat act,esBAF inh,GAA850 FXN act,AHR activator
COc1ccccc1NC(=O)c1ccc2nc(C)c(C)nc2c1,9,0,22,3,9
Cc1noc(C)c1NC(=O)N(C)C[C@H]1Oc2ccc(NS(=O)(=O)c3cn(C)cn3)cc2CC(=O)N([C@@H](C)CO)C[C@H]1C,x,x,1,x,x
COc1ccc(Br)cc1C1Nc2ccccc2C(=O)N1NC(=O)c1ccncc1 (stereo unspecified),-16,x,x,-3,10
O=C(N[C@H]1CC[C@H](CCn2cc(C3(O)CCCC3)nn2)O[C@H]1CO)c1ccccc1F,x,x,-13,x,x
N#C/C(=C(/O)c1cccc(F)c1)c1nc2ccccc2s1,52,34*,x,3,15
C/C(=N\Nc1ccc(Cl)cc1)c1ccccn1,29,x,48*,4,68*
CCNC(=O)[C@@H]1[C@@H](CO)[C@@H]2Cn3c(ccc(-c4ccccc4)c3=O)[C@@H]2N1C(=O)C1CC1,x,x,-3,x,x
Cc1cc(SCC(=O)Nc2ccccc2)n2ncc(-c3ccccc3)c2n1,10,1,x,0,5
C[C@H](CO)N1C[C@H](C)[C@@H](CN(C)C(=O)Nc2ccc(F)cc2)Oc2ccc(NC(=O)Cn3cnnn3)cc2CC1=O,x,x,-6,x,x
Cc1cccc(OCCOCCSc2ncccn2)c1,4,x,28,1,62*
Cc1ccc(OCCOc2ccc(Br)cc2)c([N+](=O)[O-])n1,123*,13,65*,6,2
Cc1ccccc1NC(=O)OCc1ccccc1,x,7,53*,4,-5
CCCC(=O)Nc1ccc2c(c1)C(=O)N(C)[C@H]1CC[C@@H](CC(=O)NCc3ccccc3)O[C@H]1CO2,x,x,2,x,x
O=C(c1ccccn1)N1C[C@H]2[C@@H](c3ccccc31)[C@H](CO)N2C(=O)Nc1ccccc1,x,x,-4,x,x
O=C1C=C(c2cc3ccccc3s2)CCC1,106*,26,74*,-1,-4
O=C(Nc1ccc(OC(F)(F)F)cc1)c1cnc2n(c1=O)CCS2,7,9,48*,0,67*
O=C(Nc1ccccn1)c1ccc(Br)s1,x,0,48*,3,17
Cc1[nH]c2ccccc2c1/C=C/C(=O)c1ccncc1,47,4,-1,1,56*
COc1ccc(Nc2nc(-c3cccs3)cs2)c(OC)c1,x,x,53*,6,109*
CCCc1nnc(NC(=O)c2oc3ccccc3c2COCC)s1,-13,0,5,-2,x
Cc1ccc(S(=O)(=O)Nc2nc(-c3ccc(F)cc3)cs2)cc1,7,-3,-5,3,2
COc1ccc(/C=C/C(=O)Nc2nonc2NC(C)=O)cc1,29,x,x,4,49*
CCn1c(C)csc1=NC(=O)c1ccccc1,0,20,1,-1,61*
CN1C(=O)c2cc(NC(=O)c3cnccn3)ccc2OC[C@H]2O[C@@H](CC(=O)NC3CCC3)CC[C@@H]21,x,x,5,x,x
C[C@@H]1CCCCO[C@H](CN(C)C(=O)Nc2ccccc2)[C@@H](C)CN([C@@H](C)CO)C(=O)c2cc(NS(=O)(=O)c3cn(C)cn3)ccc2O1,x,x,-1,x,x
SMILES,MITF act,Wnt bcat act,esBAF inh,GAA850 FXN act,AHR activator
O=C(Nc1ccc(Cl)cc1)c1ccc(CN2CCc3ccccc3C2)cc1,3,5,49*,1,5
COc1cccc(NC(=O)c2ccc(C(=O)c3ccccc3)o2)c1,u,37*,38,1,1
C[C@@H]1CN([C@H](C)CO)C(=O)c2cccc(N(C)C)c2O[C@H]1CN(C)C,x,x,-2,x,x
O=C(OCC(=O)N1CCc2ccccc2C1)c1cccs1,16,0,x,2,2
C[C@@H]1CN([C@H](C)CO)C(=O)Cc2cc(NC(=O)Nc3ccc(F)cc3)ccc2O[C@@H]1CN(C)S(=O)(=O)c1ccc(F)cc1,x,x,-7,x,x
C[C@@H]1CN([C@@H](C)CO)C(=O)c2cc(NS(=O)(=O)c3cn(C)cn3)ccc2O[C@@H](C)CCCCO[C@H]1CN(C)C(=O)c1ccncc1,x,x,-1,x,x
